Source: PubChem
TRb-SRC2 inh: TRbeta-SRC2 interaction inhibition; P10828; TRbeta-SRC2 peptide binding, fluorescence polarization; receptor liganded with 1 µM T3; Potency, µM (top dose mostly 106 µM), actives largely listed as inhibitors; hit rate 0.065% among 280,000; AID 1469; further: nearly all actives have a fitted effect of over 50% in size
Target sequence (P10828 whole entry, looked up): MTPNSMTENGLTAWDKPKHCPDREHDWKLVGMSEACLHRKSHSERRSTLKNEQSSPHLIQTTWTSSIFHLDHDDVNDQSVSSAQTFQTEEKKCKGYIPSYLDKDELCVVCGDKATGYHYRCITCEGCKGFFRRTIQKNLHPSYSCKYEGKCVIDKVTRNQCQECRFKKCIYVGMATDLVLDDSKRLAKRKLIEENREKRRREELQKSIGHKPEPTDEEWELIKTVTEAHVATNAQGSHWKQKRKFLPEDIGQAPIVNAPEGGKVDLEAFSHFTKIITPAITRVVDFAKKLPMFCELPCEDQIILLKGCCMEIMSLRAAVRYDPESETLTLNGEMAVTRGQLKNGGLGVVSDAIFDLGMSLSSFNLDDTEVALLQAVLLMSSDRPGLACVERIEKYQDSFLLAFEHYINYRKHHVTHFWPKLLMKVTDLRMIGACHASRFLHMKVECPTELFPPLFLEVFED
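Fluorescence polarization of 20 nM Texas Red SRC2 peptide with 0.6 uM human TRb ligand-binding domain, in Tris buffer with 1uM T3 and 5% DMSO. Incubated 5 hr ambient; normalized to unbound and bound controls.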
Tau FP inhib: tau fibrillization inhibition (FP); hit rate 0.39% among 280,000; AID 1468; Potency, µM (titrated, usually from 57.7 µM), most hits filed as inhibitors; K18 P301L tau heparin fibrillization, Alexa594 FP, 6 h; further: nearly all actives have a fitted effect of over 55% in size
Target sequence (P10636 561-689 P618L limits assumed): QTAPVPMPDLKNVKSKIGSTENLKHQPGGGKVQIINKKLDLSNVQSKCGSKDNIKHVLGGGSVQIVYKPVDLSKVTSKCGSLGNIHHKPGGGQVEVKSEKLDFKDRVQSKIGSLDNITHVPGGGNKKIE
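FP of Alexa 594-tau after heparin (20 uM) induction. Substrate: human K18 P301L, 15 uM unlabeled, 0.24 uM labeled. Buffer 100 mM sodium acetate pH 7. 6 hr, 37 C.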
Tau fibril ThT: inhibitors of human tau fibril formation, thioflavin T binding | hit rate 2.1% among 270,000 | recombinant tau K18 P301L, heparin-induced fibrillization, ThT fluorescence | Potency, µM (doses to about 57.4 µM), usual class: inhibitors | AID 1460; further: nearly all actives have a fitted effect of over 55% in size
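ThT emission at 510 nm, taken 1 hr after adding 30 uM dye, quantifies aggregates formed when 20 uM heparin acts on human tau K18 P301L for 6 hr at 37 C.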
Tau fluor counter: counter-screen for tau fibril formation inhibitors; tau K18 P301L (four-repeat tau fragment) Alexa594 fluorescence, heparin fibrillization; Potency, µM (series often up to 57.7 µM); hit rate 0.93% among 280,000; further: nearly all actives have a fitted effect of over 55% in size
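Human K18 P301L tau (15 uM unlabeled plus 0.24 uM Alexa 594-labeled, final) in 100 mM sodium acetate pH 7 was mixed with compound and 20 uM heparin and incubated 6 hr at 37 C.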
TR SRC2 fluor cs: Texas Red fluorescence interference in TRb-SRC2 counter-screen; Potency, µM (series often up to 106 µM); hit rate 0.29% among 280,000; TRb/SRC2 Texas Red total fluorescence interference; active means well fitted curve in either direction with a large enough effect; inconclusive means small, poorly fitted or top-dose-only effect
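Flags fluorescent or light-absorbing compounds by total fluorescence, S + 2P, at 555 nm excitation and 632 nm emission. Mixture: 20 nM Texas Red SRC2 peptide, 0.6 uM human TRb LBD, 1 uM T3, 5% DMSO; compound exposure 5 h at ambient temperature.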
Hits are given with their value; . = inactive; ? = inconclusive; / = not tested or not shown; [ ] = another dose, or the depositor's remark. This is a sample that favours compounds with a hit; in the whole collection about 3% have one here. Unless noted, the call rests on the fitted dose curve; in most records, active means well fitted curve in the direction sought with a large enough effect; inconclusive means small, poorly fitted or top-dose-only effect, or another doubt; inactive means no such curve, though single readings can be large; an effect the other way counts as inactive or inconclusive.

SMILES	TRb-SRC2 inh	Tau FP inhib	Tau fibril ThT	Tau fluor counter	TR SRC2 fluor cs
C[C@@H]1/C=C\CC(=O)OC[C@H]2O[C@@H](C=C[C@@H]2O)[C@H](C)/C=C\CC(=O)OC1	.[11.2 µM]	.[11.6 µM]	.[11.5 µM]	.[11.6 µM]	.[11.2 µM]
CCOC(=O)c1ccc(NC(=S)NCCc2ccccc2F)cc1	.	28µM	.	20µM[quencher]	.
O=C(NCc1nc2ccccc2[nH]1)c1cccc(Cl)c1	.	.	.	.	.
CCOP(=O)(OCC)C(C)(C)NC(=O)c1cc([N+](=O)[O-])cc([N+](=O)[O-])c1	.	.	.	.	.
O=C(Nc1ccc2nc(SCC(=O)N3CCCC3)sc2c1)c1ccccc1F	.	.	?	.	.
COc1ccc(CCNC(=O)C(=O)NCC(c2ccco2)S(=O)(=O)c2ccc(C)cc2)cc1 (configuration not stated)	.	.	.	.	.
O=Cc1ccc(CO)o1	.	/	/	/	.
COc1cc2c(cc1NC(=S)NC(=O)c1c(OC)cccc1OC)oc1ccccc12	.	28µM	.	.	.
Cc1ccc2cccc(NC(=O)COc3ccccc3Cl)c2n1	.	.	?	?	16µM[quencher]
CCN(CC)CCn1c(-c2ccccc2)nc2c(NCCOC)nc(C)nc21	.	.	.	.	.
COc1ccc2c(c1)Cc1sc(NC(=O)c3ccccc3C)nc1-2	.	.	?	?	0.0028µM[quencher]
COc1ccc(C#CC2C=CC(OC(C)=O)C(COC(C)=O)O2)cc1 (configuration not stated)	.[11.2 µM]	.[11.6 µM]	.[11.5 µM]	.[11.6 µM]	.[11.2 µM]
CCc1ccccc1NS(=O)(=O)c1ccc2[nH]cc(C(=O)NCC3CCCO3)c(=O)c2c1 (configuration not stated)	.	?	.	?	.
Cc1ccc(N2C(=O)[C@@H]3[C@H](C2=O)[C@H]2C=C(C(=O)c4ccccc4)C=CN2[C@@H]3C(=O)c2ccc(Cl)cc2)cc1	.	.	?	.	.
CN1C(=O)/C(=C/c2ccc(O)c([N+](=O)[O-])c2)NC1=S	.	.	16µM	.	.
CN=c1scc(-c2cccs2)n1/N=C/c1ccccc1O	.	.	.	.	.
O=C1/C(=C/c2ccco2)SC(=S)N1c1cccnc1	.	?	15.8µM	?	.
COC1=CC(=O)C(C(=O)c2ccccc2)=CC1=O	?	10µM	3.2µM	6.3µM[quencher]	.
CCOc1ccc(NC(=O)CN2CCN(c3ccc(Cl)cc3)CC2)cc1	.	.	.	.	.
COc1ccc(OC)c(NC(=O)Cn2c(=O)cc(-c3ccccc3)c3c(C)nn(C)c32)c1	.	.	?	.	.
O=C(CSc1nc(-c2ccc(F)cc2)[nH]c1-c1ccccc1)Nc1ccccc1	.	?	.	?	.
Cc1ccc2nc(/C(C#N)=C/c3ccc(-c4cccc([N+](=O)[O-])c4)o3)[nH]c2c1	.	.	1.41µM	?	.
O=Nc1c(-c2cccc([N+](=O)[O-])c2)nc2ncccn12	.	6.3µM	4µM	.	.
COc1ccc(OC)c(Nc2nc(-c3cccs3)cs2)c1	.	.	?	15.8µM[quencher]	.
O=Cc1sc(=O)n(Cc2cccc(C(=O)O)c2)c1Cl	.	10µM	12.6µM	.	.
SMILES	TRb-SRC2 inh	Tau FP inhib	Tau fibril ThT	Tau fluor counter	TR SRC2 fluor cs
CC1CCN(c2ccc(C(=O)Nc3ccc4c(c3)OCO4)cc2[N+](=O)[O-])CC1	.	.	4µM	?	.
Cc1cc(C)cc(-n2ccnc2SCC(=O)Nc2ccccc2F)c1	.	.	.	.	.
Cc1cc(C)cc(Oc2cc(NC(=O)c3cn(C)nc3C)cc([N+](=O)[O-])c2)c1	.	?	.	2.51µM[quencher]	.
Nc1ccc2nc(-c3ccc(O)cc3)sc2c1	.	.	7.9µM	?	79µM[quencher]
CCOC(=O)Cn1c(=O)oc2cc(S(=O)(=O)N3CCN(c4cccc(Cl)c4)CC3)ccc21	.	.	.	.	.
COc1ccnc(CSC(N)=Nc2ccccc2OC)c1	.	?	32µM	.	.
CCOC(=O)c1c(C)oc2c1c(C(c1ccncc1)N1CCOCC1)c(O)c1ccccc12 (configuration not stated)	.	.	14.1µM	?	.
S=C(c1ccc(-c2ccccc2Cl)o1)N1CCOCC1	.	.	25.1µM	?	.
C=CCCCCCCC=C	.	/	/	/	.
Cc1nc2ccc(N=NC3=C(O)CCCC3=O)cc2s1	.	.	13µM	.	.
COc1ccc2c(c1)CCc1sc(NC(=O)c3ccc(Cl)cc3)nc1-2	.	?	11µM	8.9µM[quencher]	.
CN(Cc1ccccc1)C(=O)Cn1ncc2c3ccccc3n(Cc3cccc(Cl)c3)c2c1=O	.	.	.	.	.
Cc1nc(N)sc1-c1csc(Nc2ccccn2)n1	.	?	13µM	14µM[quencher]	.
O=C(Nc1ccc(Nc2ccncc2)cc1)c1ccc(Nc2ccnc3ccc([N+](=O)[O-])cc23)cc1[N+](=O)[O-]	.	.	?	11µM[quencher]	?
O=c1n(Cc2ccccc2)nc2n1-c1ccccc1OC2	.	.	.	.	10µM[quencher]
CC(=O)Nc1ccc(N=Nc2ccccc2)cc1	.	.	13µM	.	.
CCOc1ccc(S(=O)(=O)NCCc2c(C)[nH]c3c(Cl)cccc23)cc1C	.	.	.	10µM[quencher]	.
CC(/C=C/c1ccco1)=N\NC(=O)CNc1ccc2ccccc2c1	.	.	7.9µM	?	.
COC(=O)c1c(NC(=O)c2cc3ccccc3c(=O)o2)sc2c1CCCC2	.	.	.	.	.
Cc1ccc(C)c(NC(=O)CCS(=O)(=O)c2cccc3nsnc23)c1	.	.	.	.	.
CCCSC1=N/C(=C\c2ccc([N+](=O)[O-])o2)C(=O)S1	.	?	13µM	?	?
COc1cc([N+](=O)[O-])ccc1NC(=O)N1CCC2(CC1)Nc1cc(F)ccc1-n1cccc12	.	.	?	?	.
COc1ccc(N2C(=O)/C(=C/c3cccs3)NC2=S)cc1	.	?	22µM	.	.
COC(CNC(=O)c1ccc2c3c(onc13)-c1ccccc1C2=O)OC	.	?	16µM	16µM[quencher]	.
COC(=O)C(NS(N)(=O)=O)C(C)C (configuration not stated)	.	/	/	/	.
CCn1nc([N+](=O)[O-])c(C(C#N)c2nc3cc(C(F)(F)F)ccc3s2)c(Cl)c1=O (configuration not stated)	.	20µM	4.5µM	6.3µM[quencher]	.
COC(=O)c1ccc2c(c1)C(C)(C)C(/C=C/c1ccc(O)cc1)=[N+]2C	?	?	13µM	?	?
CCn1c(CNC(=O)c2ccc(OC)cc2)nnc1SCC(=O)Nc1ccc(OC)cc1	.	.	.	.	.
CC(=O)C1=C(C)NC(SCC(=O)c2ccc(Cl)c(Cl)c2)=C(C#N)C1c1ccco1 (configuration not stated)	.	.	.	.	.
